# In the supplement of paper PMC6555819:
# Experiments:
# Experiment in all cases: PBM binding z-score (relative to random genomic background probes); higher = stronger binding; sequences stand for … in GC…GCGATTGACAGCGTAGAATGAAGG
# [1] = test system: FXR:RXRa (NR concentration 270 nM, RXRa partner concentration 90 nM)
# In short: (§1)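 Each nuclear receptor dimer, without ligand, was incubated for 1 h on custom Agilent 4×180K protein-binding microarrays. Binding was detected with antibodies against each partner (one per run), and scanned fluorescence was regression-normalized. The binding z-scores are referenced to random human genomic background probes.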
# [2] = test system: LXRa:RXRa (NR concentration 270 nM, RXRa partner concentration 90 nM)
# In short: as §1
# [3] = test system: LXRa homodimer (NR concentration 270 nM)
# In short: as §1
# [4] = test system: LXRb:RXRa (NR concentration 270 nM, RXRa partner concentration 90 nM)
# In short: as §1
# [5] = test system: LXRb homodimer (NR concentration 270 nM)
# In short: as §1
# [6] = test system: PPARa:RXRa (NR concentration 270 nM, RXRa partner concentration 90 nM)
# In short: as §1
# [7] = test system: PPARg:RXRa (NR concentration 180 nM, RXRa partner concentration 90 nM)
# In short: as §1
# [8] = test system: PPARg:RXRa 270nM:90nM, anti-RXR (NR concentration 270 nM, RXRa partner concentration 90 nM)
# In short: as §1
# [9] = test system: PPARg:RXRa 30nM:10nM, anti-RXR (NR concentration 30 nM, RXRa partner concentration 10 nM)
# In short: as §1
# [10] = test system: PPARg:RXRa 90nM:30nM, anti-RXR (NR concentration 90 nM, RXRa partner concentration 30 nM)
# In short: as §1
# [11] = test system: PPARg:RXRa DBDmut IVT, anti-RXR (DBD mutation: RXRa K156A/R161A, NR concentration 270 nM, RXRa partner concentration 90 nM)
# In short: as §1
# [12] = test system: PPARg:RXRa IVT, anti-PPARg (NR concentration 270 nM, RXRa partner concentration 90 nM)
# In short: as §1
# [13] = test system: PPARg DBDmut:RXRa IVT, anti-PPARg (DBD mutation: PPARg1 K132A/R137A, NR concentration 270 nM, RXRa partner concentration 90 nM)
# In short: as §1
# [14] = test system: PPARg DBDmut IVT, anti-PPARg (DBD mutation: PPARg1 K132A/R137A, NR concentration 270 nM)
# In short: as §1
# [15] = test system: PPARg homodimer (NR concentration 180 nM)
# In short: as §1
# [16] = test system: PXR:RXRa (NR concentration 270 nM, RXRa partner concentration 90 nM)
# In short: as §1
# [17] = test system: PXR homodimer (NR concentration 270 nM)
# In short: as §1
# [18] = test system: RARa:RXR (NR concentration 270 nM, RXRa partner concentration 90 nM)
# In short: as §1
# [19] = test system: RARa homodimer (NR concentration 270 nM)
# In short: as §1
# [20] = test system: RARb:RXRa (NR concentration 270 nM, RXRa partner concentration 90 nM)
# In short: as §1
Sequence,PBM binding z-score [1],PBM binding z-score [2],PBM binding z-score [3],PBM binding z-score [4],PBM binding z-score [5],PBM binding z-score [6],PBM binding z-score [7],PBM binding z-score [8],PBM binding z-score [9],PBM binding z-score [10],PBM binding z-score [11],PBM binding z-score [12],PBM binding z-score [13],PBM binding z-score [14],PBM binding z-score [15],PBM binding z-score [16],PBM binding z-score [17],PBM binding z-score [18],PBM binding z-score [19],PBM binding z-score [20]
CCTAGGAGGACAACAGGAGGTCAGAGCTGCCAGA,1.35,2.17,2.05,1.53,-0.406,2.1,0.818,0.597,-0.229,0.192,0.869,0.949,-0.763,-0.811,1.47,2.11,0.811,2.48,0.684,2.79
TCTAGTTGGTCAAAGGTCACACATTCGAAATGCG,6.04,5.54,3.96,5.35,1.75,6.86,11.5,9.09,10.8,10.5,3.49,6.33,1.17,1.94,4.05,5.8,1.55,6.86,2.63,5.06
TCGAGTAGGGTACCAATGGGGCATTCAGCTTTCT,-0.419,-0.00421,-0.466,0.0817,-0.885,0.453,-0.266,0.942,0.889,0.836,1.51,1.1,-1.19,-0.695,-0.571,-0.333,-0.807,-0.262,-1.44,0.103
AGAATGAGGTTATCAAGATCAGGGAATTGCGGTC,1.64,1.37,0.0557,1.14,-0.163,2.8,1.6,2.08,0.462,1.29,3.5,2.6,0.708,-0.123,0.956,1.27,0.0679,1.67,0.465,1.71
CAGCCTAGGTCAGGGCCCGTATAGGAGGAACGTT,1.56,0.731,-0.61,0.395,-1.32,1.72,0.643,0.734,-0.158,0.0498,1.27,1.55,-1.13,-1.09,0.811,-0.134,-0.829,0.752,-0.25,3.23
GCGACTGGGGCATCAGCAGGCTACCATAACTTAA,-0.662,-0.723,-0.307,-0.378,-1.43,0.138,0.565,0.457,-1.02,-0.389,4.01,2.87,-0.343,-1.56,-0.243,-0.692,-0.801,-0.592,-1.13,0.346
TCTGGTAGATCAAAGGTTAAGAAAGCCGAAGCCT,1.8,2.1,0.139,2.08,-0.305,3.73,6.37,6.52,5.92,6.95,1.47,2.16,-0.482,0.322,0.978,1.97,0.168,2.79,0.25,1.91
CAAACTAGGTCAAGAGGCCAAAGTCCGCTTCCCG,3.54,2.84,0.509,1.81,-0.0945,4.7,7.87,6.59,4.48,6.47,8.03,8.06,1.13,0.602,1.8,1.56,0.34,2.68,0.79,3.93
CGTCCAAGGACAGCAGGTCAGTGAAAGCGACGTG,0.0413,-0.0225,-0.497,-0.229,-1.12,0.599,0.186,-0.344,-0.721,-0.226,0.0757,0.113,-1.43,-0.869,-0.0601,0.288,-0.263,0.676,-0.162,2.37
CCTCGGAGGACCACAGGAGGTCAGAGCTGCCAGA,0.729,1.79,0.525,1.3,-0.715,1.97,0.00464,0.0668,-0.599,-0.575,-0.849,-0.16,-0.752,-1.46,1.3,2.22,0.21,2.45,0.245,2.18
AGTCAATGTTCATCTAGGTAACGTAAGATATGCT,-0.0895,-0.35,-0.229,-0.0742,-0.311,0.296,0.881,-0.0872,-0.0799,-0.00272,0.56,1.85,1.15,0.949,-0.656,-0.196,0.00127,-0.13,0.181,0.152
ACTACCAGGCCAAGGGTCACTCAAGATTAGTCCG,2.84,3.11,0.63,3.41,0.443,5.06,8.68,7.51,6.65,7.73,1.41,4.54,0.921,-0.0701,2.3,3.38,0.474,4.11,1.31,3.78
GCTAGCAGGCCAGTTGGGTCACTCAATGACGGGC,-0.488,-0.319,-0.976,-0.381,-1.51,0.54,0.164,0.0245,-0.726,-0.378,0.163,0.353,-1.62,-2.01,-0.447,-0.0174,-0.643,0.497,-0.946,1.27
CCGTCTGGGGCAGAAAGGTTACCATACCATCCGG,0.119,0.206,-0.115,0.58,-1.19,1.64,0.9,1.95,0.171,0.988,0.505,0.764,-1.18,-1.86,0.553,0.821,-0.115,1.51,-0.0366,1.54
TCGAGTAGGTTAGGGGCAGTCAGAATGGCGTCGA,0.232,0.211,-0.0968,0.86,-0.416,1.11,0.492,1.58,0.558,1.36,2,1.49,-0.663,-0.988,0.763,0.184,0.227,0.265,-0.345,1.08
